PubChem BioAssay (NCI)
This is part of a sample that, as a whole, favours compounds with a hit. Of some 83,000 tested, about 20% had one in any assay.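 Compound tested at a single concentration for 48 hours in 96-well plates; a percent growth value below 10 was scored as active.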 Active and inactive are the calls of the source.

Assays:
Assay in all cases: NCI-60 one-dose screen, 48 h (100 = growth as untreated, 0 = no growth, -100 = all killed)
Details in all cases: 10 µM unless noted
SK-MEL-2 melanoma = tested on: SK-MEL-2 melanoma
EKVX NSCLC = tested on: EKVX NSCLC
SN12C renal = tested on: SN12C renal
UO-31 renal = tested on: UO-31 renal
TK-10 renal = tested on: TK-10 renal
ACHN renal = tested on: ACHN renal
CAKI-1 renal = tested on: CAKI-1 renal
A498 renal = tested on: A498 renal
MOLT-4 leukemia = tested on: MOLT-4 leukemia
SR leukemia = tested on: SR leukemia
RPMI-8226 leukemia = tested on: RPMI-8226 leukemia
OVCAR-8 ovarian = tested on: OVCAR-8 ovarian
OVCAR-5 ovarian = tested on: OVCAR-5 ovarian
OVCAR-4 ovarian = tested on: OVCAR-4 ovarian
SK-OV-3 ovarian = tested on: SK-OV-3 ovarian
IGROV1 ovarian = tested on: IGROV1 ovarian
OVCAR-3 ovarian = tested on: OVCAR-3 ovarian
HS 578T breast = tested on: HS 578T breast
NCI/ADR-RES ovarian = tested on: NCI/ADR-RES ovarian

Measured: growth

COc1cc2c(cc1-c1c(C)noc1C)ncc1nc(C3CCCCC3)n(C3CCC(OC(F)F)CC3)c12 (stereo unspecified)
inactive: EKVX NSCLC 41.1% | SN12C renal 52.7% | TK-10 renal 24.1% | ACHN renal 37.4% | CAKI-1 renal 42.7% | A498 renal 28.3% | MOLT-4 leukemia 18.4% | SR leukemia 16.7% | OVCAR-8 ovarian 40.5% | OVCAR-5 ovarian 63.5% | OVCAR-4 ovarian 40.3% | IGROV1 ovarian 50.9% | OVCAR-3 ovarian 27.8% | HS 578T breast 52.2% | NCI/ADR-RES ovarian 30%
active: SK-MEL-2 melanoma 6.6% | UO-31 renal 8.28% | RPMI-8226 leukemia 4.9% | SK-OV-3 ovarian -2.64%

O=C(O)c1ccc2c(c1Cl)C(=O)c1ccccc1C2=O
inactive: SK-MEL-2 melanoma 70.2% | EKVX NSCLC 20.9% | SN12C renal 98.8% | UO-31 renal 93.2% | TK-10 renal 130% | ACHN renal 99.1% | CAKI-1 renal 89.4% | A498 renal 111% | MOLT-4 leukemia 78.1% | SR leukemia 70.7% | RPMI-8226 leukemia 104% | OVCAR-8 ovarian 118% | OVCAR-5 ovarian 102% | OVCAR-4 ovarian 81.3% | SK-OV-3 ovarian 102% | IGROV1 ovarian 167% | OVCAR-3 ovarian 99.5% | HS 578T breast 123% | NCI/ADR-RES ovarian 97.5%

N#C/C(=C\c1ccc2c(c1)OCO2)n1nnc2cc(F)c(F)cc21
inactive: SK-MEL-2 melanoma 78.7% | EKVX NSCLC 82.7% | SN12C renal 68.3% | UO-31 renal 61.3% | TK-10 renal 101% | ACHN renal 65.1% | CAKI-1 renal 50.7% | A498 renal 44.9% | MOLT-4 leukemia 63.9% | SR leukemia 42.6% | RPMI-8226 leukemia 64.5% | OVCAR-8 ovarian 60.7% | OVCAR-5 ovarian 96.8% | OVCAR-4 ovarian 64.6% | SK-OV-3 ovarian 83.6% | IGROV1 ovarian 71.8% | OVCAR-3 ovarian 31.8% | HS 578T breast 84.7% | NCI/ADR-RES ovarian 27.4%

CC/C=C\C/C=C\C[C@H](O)C/C=C1/C(=O)C=C[C@@H]1C/C=C\CCCC(=O)O
inactive: SK-MEL-2 melanoma 23.2% | EKVX NSCLC 95.3% | SN12C renal 16.9% | UO-31 renal 57% | TK-10 renal 79% | ACHN renal 60.2% | CAKI-1 renal 37.8% | A498 renal 96.6% | OVCAR-5 ovarian 65.3% | OVCAR-4 ovarian 47.4% | SK-OV-3 ovarian 109% | IGROV1 ovarian 63.1% | HS 578T breast 42.6% | NCI/ADR-RES ovarian 31.3%
active: MOLT-4 leukemia 7.61% | SR leukemia 6.21% | RPMI-8226 leukemia 3.88% | OVCAR-8 ovarian -4.92% | OVCAR-3 ovarian 7.83%

CC1CC(C(C)(C)C)C(=O)C(C(C)(C)C)C1 (stereo unspecified)
inactive: SK-MEL-2 melanoma 105% | EKVX NSCLC 101% | SN12C renal 105% | UO-31 renal 96.2% | TK-10 renal 98.2% | ACHN renal 105% | CAKI-1 renal 105% | A498 renal 93.4% | MOLT-4 leukemia 104% | SR leukemia 101% | RPMI-8226 leukemia 111% | OVCAR-8 ovarian 107% | OVCAR-5 ovarian 99.6% | OVCAR-4 ovarian 119% | SK-OV-3 ovarian 105% | IGROV1 ovarian 126% | OVCAR-3 ovarian 118% | HS 578T breast 106% | NCI/ADR-RES ovarian 114%

O=[N+]([O-])c1ccc(-c2cc(-c3ccc(Nc4nc(Nc5ccc(Cl)cc5)nc(Nc5ccc(Cl)cc5)n4)cc3)no2)cc1
inactive: SK-MEL-2 melanoma 72.4% | EKVX NSCLC 92.9% | SN12C renal 97.6% | UO-31 renal 78.8% | TK-10 renal 105% | ACHN renal 94.5% | CAKI-1 renal 115% | A498 renal 88.2% | SR leukemia 14.5% | RPMI-8226 leukemia 34.7% | OVCAR-8 ovarian 99% | OVCAR-5 ovarian 70.7% | OVCAR-4 ovarian 31.4% | SK-OV-3 ovarian 107% | IGROV1 ovarian 92% | OVCAR-3 ovarian 241% | HS 578T breast 99.9% | NCI/ADR-RES ovarian 75.3%
active: MOLT-4 leukemia -19.7%

Cc1ccc2nc(NC(=O)CSc3nc(Nc4ccc([N+](=O)[O-])cc4)c(C#N)c(-c4ccccc4)n3)sc2c1
inactive: SK-MEL-2 melanoma 104% | EKVX NSCLC 91.1% | SN12C renal 97.9% | UO-31 renal 78.8% | TK-10 renal 101% | ACHN renal 90.7% | CAKI-1 renal 87.9% | A498 renal 116% | MOLT-4 leukemia 97.8% | SR leukemia 47.6% | RPMI-8226 leukemia 80% | OVCAR-8 ovarian 91.5% | OVCAR-5 ovarian 87.5% | OVCAR-4 ovarian 88.4% | SK-OV-3 ovarian 98.3% | IGROV1 ovarian 76.1% | OVCAR-3 ovarian 102% | HS 578T breast 85% | NCI/ADR-RES ovarian 95%

N#Cc1c(-c2ccccc2)cc(-c2ccc(Nc3nc(Nc4ccc(F)cc4)nc(Nc4ccc(F)cc4)n3)cc2)nc1N
inactive: SK-MEL-2 melanoma 79.7% | EKVX NSCLC 88.9% | SN12C renal 90.3% | UO-31 renal 90.4% | TK-10 renal 94% | ACHN renal 107% | CAKI-1 renal 99.8% | A498 renal 91.7% | MOLT-4 leukemia 17.3% | RPMI-8226 leukemia 14.9% | OVCAR-8 ovarian 97.2% | OVCAR-5 ovarian 70.9% | OVCAR-4 ovarian 108% | SK-OV-3 ovarian 100% | IGROV1 ovarian 95.5% | OVCAR-3 ovarian 89.5% | HS 578T breast 87.8% | NCI/ADR-RES ovarian 76.1%
active: SR leukemia 0.591%

COC(=O)c1c2c(c(C)[n+]([O-])c1C)C(=O)C(NCc1ccc(F)cc1)=CC2=O
active: SN12C renal -2.05% | MOLT-4 leukemia -19.6% | SR leukemia 9.28% | OVCAR-8 ovarian -5.16% | OVCAR-4 ovarian -38.5% | OVCAR-3 ovarian -21%
inactive: SK-MEL-2 melanoma 30.6% | EKVX NSCLC 58.8% | UO-31 renal 71.9% | TK-10 renal 81.4% | ACHN renal 48.3% | CAKI-1 renal 50.7% | A498 renal 98.6% | RPMI-8226 leukemia 26.9% | OVCAR-5 ovarian 46.2% | SK-OV-3 ovarian 84.1% | IGROV1 ovarian 17.6% | HS 578T breast 82.6% | NCI/ADR-RES ovarian 10%

CCOC(=O)c1c2c(n3ccc(NC(=O)OC(C)(C)C)cc13)C(=O)c1ncccc1C2=O
inactive: OVCAR-4 ovarian 11.9%
active: SK-MEL-2 melanoma 9.26% | EKVX NSCLC -39.8% | SN12C renal -31% | UO-31 renal -76.4% | TK-10 renal 6.15% | ACHN renal -41% | CAKI-1 renal -3.67% | A498 renal -0.0751% | MOLT-4 leukemia 7.38% | SR leukemia 7.58% | RPMI-8226 leukemia -6.66% | OVCAR-8 ovarian -11.4% | OVCAR-5 ovarian -5.26% | SK-OV-3 ovarian -32.9% | IGROV1 ovarian -4.89% | OVCAR-3 ovarian -33.6% | HS 578T breast -25.3% | NCI/ADR-RES ovarian -35.9%

NNC(=O)c1nc(N)n(-c2ccc(S(N)(=O)=O)cc2)n1
inactive: SK-MEL-2 melanoma 107% | EKVX NSCLC 98.2% | SN12C renal 97.6% | UO-31 renal 76.2% | TK-10 renal 104% | ACHN renal 100% | CAKI-1 renal 88% | A498 renal 103% | MOLT-4 leukemia 105% | SR leukemia 88.5% | RPMI-8226 leukemia 91.4% | OVCAR-8 ovarian 96.2% | OVCAR-5 ovarian 101% | OVCAR-4 ovarian 100% | SK-OV-3 ovarian 94.7% | IGROV1 ovarian 103% | OVCAR-3 ovarian 89.2% | HS 578T breast 94.5% | NCI/ADR-RES ovarian 100%

C=CCn1c(C)nc2cc(Nc3nc(Cl)nc4ccccc34)ccc21
inactive: SK-MEL-2 melanoma 99.5% | EKVX NSCLC 93.7% | SN12C renal 97.3% | UO-31 renal 93.8% | TK-10 renal 114% | ACHN renal 103% | CAKI-1 renal 87.2% | A498 renal 55.4% | MOLT-4 leukemia 78.7% | SR leukemia 94.7% | RPMI-8226 leukemia 75.2% | OVCAR-8 ovarian 93.8% | OVCAR-5 ovarian 99.8% | OVCAR-4 ovarian 91.2% | SK-OV-3 ovarian 122% | IGROV1 ovarian 116% | OVCAR-3 ovarian 102% | HS 578T breast 92.7% | NCI/ADR-RES ovarian 90.3%

C=C(C)[C@@H]1CC[C@]2(C(=O)NC3CCCCC3)CC[C@]3(C)[C@H](CC[C@@H]4[C@@]5(C)CCC(=O)C(C)(C)[C@@H]5CC[C@]43C)[C@@H]12
inactive: SK-MEL-2 melanoma 95% | EKVX NSCLC 93.9% | SN12C renal 86% | UO-31 renal 76.1% | TK-10 renal 95.2% | ACHN renal 99.8% | CAKI-1 renal 76.6% | A498 renal 83.3% | MOLT-4 leukemia 88% | SR leukemia 115% | RPMI-8226 leukemia 83.1% | OVCAR-8 ovarian 94.6% | OVCAR-5 ovarian 96.5% | OVCAR-4 ovarian 82.1% | SK-OV-3 ovarian 97.1% | IGROV1 ovarian 101% | OVCAR-3 ovarian 96.7% | HS 578T breast 89.5% | NCI/ADR-RES ovarian 104%

CC(=O)[C@@H]1CC[C@]2(COS(=O)(=O)c3ccc(C)cc3)CC[C@]3(C)[C@H](CC[C@@H]4[C@@]5(C)CCCNC(C)(C)[C@@H]5CC[C@]43C)[C@@H]12
inactive: SK-MEL-2 melanoma 105% | EKVX NSCLC 94% | SN12C renal 78% | UO-31 renal 66.3% | TK-10 renal 106% | ACHN renal 87.1% | CAKI-1 renal 82.7% | A498 renal 85.9% | MOLT-4 leukemia 21.9% | RPMI-8226 leukemia 46.4% | OVCAR-8 ovarian 84% | OVCAR-5 ovarian 81% | OVCAR-4 ovarian 60.6% | SK-OV-3 ovarian 91.1% | IGROV1 ovarian 58.2% | OVCAR-3 ovarian 88.1% | HS 578T breast 81.7% | NCI/ADR-RES ovarian 78.8%
active: SR leukemia -24.6%

CCCCCCCCCCN(CCCCCCCCCC)CC(=O)c1ccc2cc(Br)c3ccccc3c2c1
active: UO-31 renal 2.3% | MOLT-4 leukemia -39.6% | SR leukemia -28.5% | RPMI-8226 leukemia -33.1% | IGROV1 ovarian -79.5%
inactive: SK-MEL-2 melanoma 101% | EKVX NSCLC 83.5% | SN12C renal 81.1% | TK-10 renal 79.9% | ACHN renal 97.3% | CAKI-1 renal 46.3% | A498 renal 53.2% | OVCAR-8 ovarian 86.9% | OVCAR-5 ovarian 95.3% | SK-OV-3 ovarian 104% | OVCAR-3 ovarian 51.2% | NCI/ADR-RES ovarian 64.8%

N#CCN1C(=O)C2C3=C(CCCC3)SC2N=C1CN1CCCC1 (stereo unspecified)
active: UO-31 renal 7.35%
inactive: SK-MEL-2 melanoma 83.5% | EKVX NSCLC 96% | SN12C renal 100% | TK-10 renal 104% | ACHN renal 104% | CAKI-1 renal 104% | A498 renal 100% | MOLT-4 leukemia 79.9% | SR leukemia 81.1% | RPMI-8226 leukemia 50.2% | OVCAR-8 ovarian 97.7% | OVCAR-5 ovarian 101% | OVCAR-4 ovarian 101% | SK-OV-3 ovarian 109% | OVCAR-3 ovarian 113% | HS 578T breast 108% | NCI/ADR-RES ovarian 96.3%
